# From ChEMBL document CHEMBL3988442, “University of Dundee, Small-Polar-MMV Screening Library” (2021)
# For some assays here: Results with a measured potency or affinity are listed apart.
# How the values were obtained:
# [1] = target: T1, Methionyl-tRNA synthetase, putative (Leishmania donovani (strain BPK282A1)) (UniProt E9BF75); assay: Leishmania donovani Methionine tRNA synthetase (LdMetRS):v7. Dose response assay; format: functional; design: conc 80 nM, time 150 minutes
# T1 sequence (whole entry): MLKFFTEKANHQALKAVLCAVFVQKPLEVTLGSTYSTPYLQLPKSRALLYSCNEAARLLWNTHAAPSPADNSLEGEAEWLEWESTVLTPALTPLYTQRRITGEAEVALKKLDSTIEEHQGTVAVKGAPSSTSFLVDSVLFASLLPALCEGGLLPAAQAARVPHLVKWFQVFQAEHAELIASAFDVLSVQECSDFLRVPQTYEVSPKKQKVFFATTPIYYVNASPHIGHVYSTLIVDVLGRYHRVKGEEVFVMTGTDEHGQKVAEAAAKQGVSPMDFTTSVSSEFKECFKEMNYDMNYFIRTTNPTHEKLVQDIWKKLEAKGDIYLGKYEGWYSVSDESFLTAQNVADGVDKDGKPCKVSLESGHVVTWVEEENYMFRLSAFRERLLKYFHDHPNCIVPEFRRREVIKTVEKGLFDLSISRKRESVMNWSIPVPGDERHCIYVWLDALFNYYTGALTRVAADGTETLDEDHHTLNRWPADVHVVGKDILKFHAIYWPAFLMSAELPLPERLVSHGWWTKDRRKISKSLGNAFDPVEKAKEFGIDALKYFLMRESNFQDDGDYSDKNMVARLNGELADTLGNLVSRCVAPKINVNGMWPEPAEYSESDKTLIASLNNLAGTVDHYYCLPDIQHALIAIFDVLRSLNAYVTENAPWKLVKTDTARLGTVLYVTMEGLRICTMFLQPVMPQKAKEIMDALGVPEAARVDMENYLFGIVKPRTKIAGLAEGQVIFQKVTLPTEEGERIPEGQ
# [2] = target: Protein translocase subunit SecA (Escherichia coli (strain K12)) (UniProt P10408); assay: Assay to Identify E. coli SecA ATPase Inhibitors; format: functional; design: scale not given: direction of the effect not stated beside the values; details: 30 µM
# [3] = target: T2, Ubiquitin-activating enzyme e1, putative (Leishmania donovani (strain BPK282A1)) (UniProt E9BSI1); assay: Leishmania donovani Ubiquitin Activating Enzyme (LdE1); format: functional; design: scale not given: direction of the effect not stated beside the values; details: 30 µM
# T2 sequence (whole entry): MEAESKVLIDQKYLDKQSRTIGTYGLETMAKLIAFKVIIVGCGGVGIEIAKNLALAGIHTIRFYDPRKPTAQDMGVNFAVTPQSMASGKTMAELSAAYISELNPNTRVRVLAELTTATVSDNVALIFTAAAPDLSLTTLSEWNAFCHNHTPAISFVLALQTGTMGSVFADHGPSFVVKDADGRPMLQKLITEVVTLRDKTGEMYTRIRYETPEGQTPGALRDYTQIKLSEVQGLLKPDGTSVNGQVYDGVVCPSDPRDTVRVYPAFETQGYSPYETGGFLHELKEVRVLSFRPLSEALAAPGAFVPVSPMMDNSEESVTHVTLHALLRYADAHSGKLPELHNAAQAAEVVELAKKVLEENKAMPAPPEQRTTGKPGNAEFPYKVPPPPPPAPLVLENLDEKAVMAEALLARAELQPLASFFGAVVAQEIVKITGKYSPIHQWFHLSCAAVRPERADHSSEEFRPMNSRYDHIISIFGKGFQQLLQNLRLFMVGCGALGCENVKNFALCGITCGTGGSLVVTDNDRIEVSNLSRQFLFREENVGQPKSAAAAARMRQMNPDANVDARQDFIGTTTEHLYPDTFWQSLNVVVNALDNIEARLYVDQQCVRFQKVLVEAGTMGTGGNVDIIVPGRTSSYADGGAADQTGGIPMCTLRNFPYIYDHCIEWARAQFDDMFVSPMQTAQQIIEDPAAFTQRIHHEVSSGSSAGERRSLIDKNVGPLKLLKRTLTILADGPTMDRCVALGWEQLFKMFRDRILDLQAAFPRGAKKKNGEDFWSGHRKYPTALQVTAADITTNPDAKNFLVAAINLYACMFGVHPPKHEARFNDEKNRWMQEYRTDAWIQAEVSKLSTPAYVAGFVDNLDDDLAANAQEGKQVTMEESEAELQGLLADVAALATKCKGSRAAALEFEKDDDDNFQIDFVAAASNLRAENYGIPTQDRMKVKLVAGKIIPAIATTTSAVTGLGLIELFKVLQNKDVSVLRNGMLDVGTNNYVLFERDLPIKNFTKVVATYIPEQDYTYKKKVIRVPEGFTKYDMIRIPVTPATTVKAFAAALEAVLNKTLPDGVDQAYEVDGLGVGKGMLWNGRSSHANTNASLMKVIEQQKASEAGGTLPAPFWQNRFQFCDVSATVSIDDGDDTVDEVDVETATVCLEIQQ
# [4] = target: Sialic acid-binding Ig-like lectin 9 (Homo sapiens) (UniProt Q9Y336); assay: Hs-Siglec9 ALPHAscreen SOP 20170721; design: scale not given: direction of the effect not stated beside the values; details: 10 µM
# Trypanosoma cruzi = assay: Trypanosoma cruzi phosphomannomutase and mannose-1-phosphate guanylyltransferase assay; format: functional; design: scale not given: direction of the effect not stated beside the values; details: 10 µM
# [5] = target: T3, Arginase-2, mitochondrial (Homo sapiens) (UniProt P78540); assay: in vitro enzyme assay to detect the production of urea directly proportional to the activity of Arginase II; format: functional; design: scale not given: in the data most compounds retested in dose-response had high values; details: 33.3 µM
# T3 sequence (whole entry): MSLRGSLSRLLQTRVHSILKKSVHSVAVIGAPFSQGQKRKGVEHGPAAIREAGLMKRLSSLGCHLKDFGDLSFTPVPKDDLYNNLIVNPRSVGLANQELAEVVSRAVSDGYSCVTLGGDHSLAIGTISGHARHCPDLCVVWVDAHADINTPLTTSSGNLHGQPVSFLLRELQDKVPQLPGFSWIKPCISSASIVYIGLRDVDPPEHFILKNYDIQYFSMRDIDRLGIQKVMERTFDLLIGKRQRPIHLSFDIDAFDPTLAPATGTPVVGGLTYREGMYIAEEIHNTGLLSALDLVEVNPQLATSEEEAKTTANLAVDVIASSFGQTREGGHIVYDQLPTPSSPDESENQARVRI
# [6] = target: T4, Proteasome subunit beta (Trypanosoma cruzi) (UniProt O96673); assay: Trypanosoma cruzi proteasome chymotrypsin-like activity (TcProtChymo) assay.; format: functional; design: scale not given: in the data most compounds retested in dose-response had high values; details: 9.37 µM
# T4 sequence (whole entry): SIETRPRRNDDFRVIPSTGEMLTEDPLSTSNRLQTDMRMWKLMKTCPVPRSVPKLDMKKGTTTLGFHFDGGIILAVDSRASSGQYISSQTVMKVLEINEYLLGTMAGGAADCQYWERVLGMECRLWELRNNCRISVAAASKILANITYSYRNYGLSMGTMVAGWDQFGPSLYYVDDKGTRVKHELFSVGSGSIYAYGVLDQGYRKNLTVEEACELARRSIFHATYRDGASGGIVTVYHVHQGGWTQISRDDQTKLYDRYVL
# Homo sapiens = species: Homo sapiens; assay: To identify inhibition of the IFN signalling (Jak-Stat) pathway via expression of an eGFP reporter gene under the control of an IFN-stimulated response element (ISRE) containing MxA promoter.; format: functional; design: scale not given: direction of the effect not stated beside the values; details: 30 µM
# [7] = target: T5, Tyrosyl-tRNA synthetase, putative (Trypanosoma cruzi (strain CL Brener)) (UniProt Q4DSP6); assay: Trypanosoma cruzi tyrosyl tRNA synthetase (TcYRS) _High Tyrosine SOP; format: functional; design: scale not given: in the data most compounds retested in dose-response had high values; details: 30 µM
# T5 sequence (whole entry): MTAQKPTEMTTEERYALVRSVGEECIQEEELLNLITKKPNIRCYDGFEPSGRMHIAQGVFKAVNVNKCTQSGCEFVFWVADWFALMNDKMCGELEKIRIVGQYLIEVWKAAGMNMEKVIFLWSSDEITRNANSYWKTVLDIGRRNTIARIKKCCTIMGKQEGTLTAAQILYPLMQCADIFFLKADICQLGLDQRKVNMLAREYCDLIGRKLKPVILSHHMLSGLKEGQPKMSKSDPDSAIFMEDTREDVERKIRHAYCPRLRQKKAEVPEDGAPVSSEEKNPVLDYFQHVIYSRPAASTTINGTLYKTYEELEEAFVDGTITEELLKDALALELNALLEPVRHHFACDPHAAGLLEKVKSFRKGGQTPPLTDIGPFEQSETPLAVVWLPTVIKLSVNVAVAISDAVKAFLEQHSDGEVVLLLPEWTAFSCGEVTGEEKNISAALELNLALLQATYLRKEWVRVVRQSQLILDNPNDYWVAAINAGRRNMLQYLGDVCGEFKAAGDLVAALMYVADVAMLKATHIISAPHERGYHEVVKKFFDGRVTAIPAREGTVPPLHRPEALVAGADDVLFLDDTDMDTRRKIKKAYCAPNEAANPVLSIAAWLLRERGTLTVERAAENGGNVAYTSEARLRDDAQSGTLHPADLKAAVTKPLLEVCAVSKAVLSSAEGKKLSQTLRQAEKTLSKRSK
# [8] = target: T5, Tyrosyl-tRNA synthetase, putative (Trypanosoma cruzi (strain CL Brener)); assay: Trypanosoma cruzi tyrosyl tRNA synthetase (TcYRS) SOP; format: functional; design: scale not given: direction of the effect not stated beside the values; details: 30 µM
# [9] = target: Chromo domain-containing protein 1 (Saccharomyces cerevisiae (strain ATCC 204508 / S288c) (Baker's yeast)) (UniProt P32657); assay: ScCHD-1 Enzyme Inhibition Assay; format: functional; design: scale not given: in the data most compounds retested in dose-response had high values; details: 30 µM
# [10] = target: AMP-activated protein kinase, AMPK (Homo sapiens) (UniProt P54646+O43741+P54619+Q9UGJ0+Q9Y478+Q13131+Q9UGI9); assay: AMP-dependent Kinase enzyme assay. An in vitro enzyme assay that detects ADP turnover that is directly proportional to AMPK activity. This uses naive AMPK that is activated during the assay with MK-8722; format: functional; design: scale not given: direction of the effect not stated beside the values; details: 30 µM
# Sequence of Sialic acid-binding Ig-like lectin 9 (Homo sapiens) (Q9Y336 whole entry): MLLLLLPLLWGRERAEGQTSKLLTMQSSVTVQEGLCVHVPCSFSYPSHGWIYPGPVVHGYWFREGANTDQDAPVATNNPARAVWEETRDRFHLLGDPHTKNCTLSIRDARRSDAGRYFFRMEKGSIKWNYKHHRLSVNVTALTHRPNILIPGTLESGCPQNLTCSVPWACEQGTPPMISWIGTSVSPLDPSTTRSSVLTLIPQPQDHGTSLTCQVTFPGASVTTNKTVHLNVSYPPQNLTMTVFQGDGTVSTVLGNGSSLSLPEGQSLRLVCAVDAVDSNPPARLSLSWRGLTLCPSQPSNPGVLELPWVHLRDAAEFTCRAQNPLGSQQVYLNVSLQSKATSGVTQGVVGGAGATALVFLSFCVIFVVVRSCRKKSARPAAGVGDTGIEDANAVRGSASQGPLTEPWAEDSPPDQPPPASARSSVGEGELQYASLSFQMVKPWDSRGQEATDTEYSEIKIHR
# Sequence of Chromo domain-containing protein 1 (Saccharomyces cerevisiae (strain ATCC 204508 / S288c) (Baker's yeast)) (P32657 whole entry, the tested form may be a part): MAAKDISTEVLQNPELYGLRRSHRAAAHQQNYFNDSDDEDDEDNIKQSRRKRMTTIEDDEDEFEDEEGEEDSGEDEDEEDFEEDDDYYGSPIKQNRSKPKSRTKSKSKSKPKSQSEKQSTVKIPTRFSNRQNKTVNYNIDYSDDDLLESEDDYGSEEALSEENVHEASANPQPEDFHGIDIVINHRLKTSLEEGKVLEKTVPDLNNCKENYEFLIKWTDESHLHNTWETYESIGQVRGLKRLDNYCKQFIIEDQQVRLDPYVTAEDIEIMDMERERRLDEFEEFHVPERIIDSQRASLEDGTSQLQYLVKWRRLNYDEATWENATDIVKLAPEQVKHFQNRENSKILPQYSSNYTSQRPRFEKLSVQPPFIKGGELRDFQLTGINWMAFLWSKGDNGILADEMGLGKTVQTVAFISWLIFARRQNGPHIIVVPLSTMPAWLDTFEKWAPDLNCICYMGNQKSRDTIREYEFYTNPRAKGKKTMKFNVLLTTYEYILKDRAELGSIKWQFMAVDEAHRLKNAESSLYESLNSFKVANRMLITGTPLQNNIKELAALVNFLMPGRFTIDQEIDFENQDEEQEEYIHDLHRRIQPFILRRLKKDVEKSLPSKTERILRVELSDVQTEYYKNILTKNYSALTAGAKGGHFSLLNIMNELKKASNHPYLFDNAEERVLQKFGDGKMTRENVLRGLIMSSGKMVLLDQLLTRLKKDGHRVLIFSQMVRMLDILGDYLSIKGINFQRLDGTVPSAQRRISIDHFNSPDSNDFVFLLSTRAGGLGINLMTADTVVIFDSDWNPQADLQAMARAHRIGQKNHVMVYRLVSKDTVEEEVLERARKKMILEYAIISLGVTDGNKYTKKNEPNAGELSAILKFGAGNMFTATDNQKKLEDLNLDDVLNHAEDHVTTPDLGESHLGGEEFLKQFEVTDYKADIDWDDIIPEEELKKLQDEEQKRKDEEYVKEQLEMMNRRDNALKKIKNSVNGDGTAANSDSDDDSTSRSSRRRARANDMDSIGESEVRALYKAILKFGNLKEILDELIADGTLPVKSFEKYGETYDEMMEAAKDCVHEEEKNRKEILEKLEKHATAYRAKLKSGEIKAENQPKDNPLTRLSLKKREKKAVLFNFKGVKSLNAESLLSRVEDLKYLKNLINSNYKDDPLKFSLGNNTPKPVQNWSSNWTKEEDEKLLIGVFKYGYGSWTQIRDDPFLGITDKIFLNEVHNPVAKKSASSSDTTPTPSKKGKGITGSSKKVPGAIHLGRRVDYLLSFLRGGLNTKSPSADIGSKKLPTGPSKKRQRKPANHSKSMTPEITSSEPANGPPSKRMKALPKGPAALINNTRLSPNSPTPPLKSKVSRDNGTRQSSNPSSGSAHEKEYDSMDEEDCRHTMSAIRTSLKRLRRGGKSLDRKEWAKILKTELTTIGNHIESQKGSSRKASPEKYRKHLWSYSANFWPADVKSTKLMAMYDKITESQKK
# Sequence of Protein translocase subunit SecA (Escherichia coli (strain K12)) (P10408 whole entry): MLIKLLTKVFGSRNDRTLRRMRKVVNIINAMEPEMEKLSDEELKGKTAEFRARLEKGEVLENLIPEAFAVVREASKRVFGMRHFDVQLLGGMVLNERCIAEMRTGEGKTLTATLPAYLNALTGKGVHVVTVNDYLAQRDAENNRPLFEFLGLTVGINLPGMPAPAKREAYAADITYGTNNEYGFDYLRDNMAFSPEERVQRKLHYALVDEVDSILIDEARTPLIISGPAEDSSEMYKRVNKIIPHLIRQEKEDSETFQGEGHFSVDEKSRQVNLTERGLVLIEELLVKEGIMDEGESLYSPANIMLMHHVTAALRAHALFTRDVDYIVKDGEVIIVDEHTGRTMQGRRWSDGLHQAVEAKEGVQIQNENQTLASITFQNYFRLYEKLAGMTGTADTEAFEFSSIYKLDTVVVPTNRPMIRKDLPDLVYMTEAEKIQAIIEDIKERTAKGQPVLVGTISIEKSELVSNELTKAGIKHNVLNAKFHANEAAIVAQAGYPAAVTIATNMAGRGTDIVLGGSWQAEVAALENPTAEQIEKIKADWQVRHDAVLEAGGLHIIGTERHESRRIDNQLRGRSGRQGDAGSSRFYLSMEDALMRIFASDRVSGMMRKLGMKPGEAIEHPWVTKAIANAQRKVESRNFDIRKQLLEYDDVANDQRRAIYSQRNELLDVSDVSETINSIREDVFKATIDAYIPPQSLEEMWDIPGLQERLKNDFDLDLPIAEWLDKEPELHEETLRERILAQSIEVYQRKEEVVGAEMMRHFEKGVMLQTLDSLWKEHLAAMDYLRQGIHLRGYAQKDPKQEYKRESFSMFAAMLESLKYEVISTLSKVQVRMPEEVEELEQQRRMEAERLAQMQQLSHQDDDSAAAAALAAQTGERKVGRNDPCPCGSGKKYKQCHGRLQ
structure (smiles),measurement,setting,value
Cc1cc(C)n(-c2nc(NCCCO)c3c4c(sc3n2)CCCC4)n1,PXC50,"[1]; BOTTOM 0.694327114, HILLSLOPE 1.749821258, MAX_EFFECT 87.74703557, TOP 100.0",4.43
same,PXC50,"[1]; BOTTOM 1.783825543, HILLSLOPE 1.533717892, MAX_EFFECT 94.44444444, TOP 106.8963367",4.59
same,PXC50,"[1]; BOTTOM 1.928318756, HILLSLOPE 2.074005498, MAX_EFFECT 78.73015873, TOP 100.0",4.27
same,PXC50,"[1]; BOTTOM 4.876612539, HILLSLOPE 1.662902224, MAX_EFFECT 88.59060403, TOP 97.50762335",4.61
same,PXC50,"[1]; BOTTOM 5.143035966, HILLSLOPE 1.849282201, MAX_EFFECT 96.18717504, TOP 100.0",4.48
COc1ccc(OC)c(C2CCN(c3ccc4cc[nH]c4n3)C2)c1 (stereo unspecified),PXC50,"[1]; BOTTOM 1.480634741, HILLSLOPE 1.299916262, MAX_EFFECT 56.52173913, TOP 100.0",4.07
same,PXC50,"[1]; BOTTOM -1.247583822, HILLSLOPE 1.089672094, MAX_EFFECT 58.06451613, TOP 100.0",4.11
same,PXC50,"[1]; BOTTOM -8.715782986, HILLSLOPE 1.383269592, MAX_EFFECT 51.81518152, TOP 100.0",4.09
same,PXC50,[1]; MAX_EFFECT 37.4800638,< 4
same,PXC50,[1]; MAX_EFFECT 42.80230326,< 4
CC(=O)N1CCN(c2ccc3ccc(C(=O)NC4CCCC4)cn23)CC1,PXC50,"[1]; BOTTOM 0.0163, HILLSLOPE 3.098457383, MAX_EFFECT 65.01650165, TOP 63.35125002",4.68
same,PXC50,"[1]; BOTTOM 1.065846223, HILLSLOPE 1.103958369, MAX_EFFECT 61.67400881, TOP 100.0",4.54
same,PXC50,"[1]; BOTTOM 3.194533203, HILLSLOPE 3.014598033, MAX_EFFECT 67.98418972, TOP 64.53848237",4.96
same,PXC50,"[1]; BOTTOM 4.030962781, HILLSLOPE 1.885788534, MAX_EFFECT 71.11111111, TOP 74.41524471",4.79
same,PXC50,"[1]; BOTTOM 4.940042643, HILLSLOPE 1.835166553, MAX_EFFECT 81.72043011, TOP 100.0",4.36
same,PXC50,"[1]; BOTTOM 5.527382632, HILLSLOPE 1.355052942, MAX_EFFECT 67.14876033, TOP 100.0",4.56
same,PXC50,"[1]; BOTTOM 8.593441039, HILLSLOPE 3.55536171, MAX_EFFECT 67.39130435, TOP 63.3453536",4.8
same,Percent Effect,[2],-2.65%
same,Percent Effect,[3],14.3%
same,Percent Effect,[4],3.54%
same,Percent Effect,Trypanosoma cruzi,-0.563%
same,Percent Effect,[5],1.37%
same,Percent Effect,[6],12.4%
same,Percent Effect,Homo sapiens,8.76%
same,Percent Effect,[7],31.9%
same,Percent Effect,[8],15%
same,Percent Effect,[9],-4.27%
O=C(c1ccc2[nH]ccc2c1)N1CCn2cnc(COCC3CC3)c2C1,PXC50,"[1]; BOTTOM 5.122464756, HILLSLOPE 1.784249951, MAX_EFFECT 79.5379538, TOP 100.0",4.27
same,PXC50,"[1]; BOTTOM 5.453463465, HILLSLOPE 1.390916791, MAX_EFFECT 57.24637681, TOP 100.0",4.07
same,PXC50,[1]; MAX_EFFECT 37.27598566,< 4
same,Percent Effect,[2],1.11%
same,Percent Effect,[3],7.79%
same,Percent Effect,[10],5.2%
same,Percent Effect,[4],-2.14%
same,Percent Effect,Trypanosoma cruzi,-2.66%
same,Percent Effect,[5],13.6%
same,Percent Effect,[6],17.4%
same,Percent Effect,Homo sapiens,5.61%
same,Percent Effect,[7],26.5%
same,Percent Effect,[8],37.2%
same,Percent Effect,[9],-6.46%
